Assay outcomes: PubChem BioAssay, Broad Institute
The list is a sample of the results.
aSyn UTR act – Activators via SNCA 5'UTR binding, MLPCN; alpha-synuclein 5'UTR reporter, activators screen; activity score, % (tested at 7.5 µM), hits read low; 7.1% of 300,000 active; AID 1814; in the data active = activity score below about -60%
Hits are given with their value; . = inactive.

SMILES | aSyn UTR act
NC(=O)CSCc1nc2ccccc2s1 | -64.7
CCS(=O)(=O)c1nc(S(=O)(=O)c2ccc(C)cc2)c(N2CC(C)OC(C)C2)s1 (stereo unspecified) | -105
O=c1c(Br)c(NCc2ccccc2)cnn1-c1ccc(F)cc1 | -68
Cc1ccc(-c2cc(-c3ccc(F)cc3)n[nH]2)c(O)c1 | -86
Oc1ccccc1/C=C/c1noc(-c2ccccc2O)n1 | -218.0
Cc1ccc(NC(=O)CNCc2cccs2)c(Br)c1 | -119.2
CCc1ccc(N(C(=O)c2csnn2)C(C(=O)NC(C)(C)CC)c2ccccn2)cc1 (stereo unspecified) | -69.0
O=C(O)c1ccccc1-c1ccc(/C=C2\SC(=O)N(c3ccccc3)C2=O)o1 | -72
CC1(C)Cc2c(c(N3CCOCC3)nc3snc(N)c23)CO1 | -169
CCNC(=S)/N=C(\N)Nc1nc(C)c2cc(C)ccc2n1 | -206.6
Cc1ccc(/C=N/N2C(=O)c3ccccc3NC2c2ccc(C)cc2)cc1 (stereo unspecified) | -84
O=C(C[n+]1ccc2ccccc2c1)c1ccc(NC(=O)c2ccccc2)cc1 | -87
COC(=O)c1cccc(NC(=O)c2onc3c2CCCC3)c1 | .
c1ccc(-c2nnc(SCc3cn4ccsc4n3)o2)cc1 | -75
CC1CCCC(C)N1C(=O)CSc1nc2ccccc2s1 (stereo unspecified) | -98.8
C=CCOn1c(=O)c(-c2cc3ccccc3o2)[n+]([O-])c2ccccc21 | -144
Cc1nc2cc(C(=O)O)ccc2s1 | -176.6
Cc1cc(C)c2sc(NC(=O)C3CC3)nc2c1 | -89.3
CSc1ccccc1C(=O)Nc1nc2ccccc2[nH]1 | -132.9
Cc1nc(CSc2ccc(Br)cc2)cs1 | -71
COc1cccc(OCc2cc(C(=O)NCc3ccccn3)no2)c1 | -128
CCCCN1CCc2c([nH]c3c(C)cccc23)C1=O | -149.6
CC(=C/c1ccco1)/C=N/N1CCN(c2ccccc2)CC1 | -175
Cc1ccc(/C=N/N2CCN(Cc3ccccc3)CC2)s1 | -83
Cc1ccc(/C=N/n2cnc3sc(-c4ccccc4)cc3c2=O)o1 | -109
SMILES | aSyn UTR act
Cc1ccc(C(C)C)c(OCC(=O)Nc2ccc3c(c2)nc(CCN2CCCCC2)n3C)c1 | .
CCCc1nnc(NC(=O)c2ccc([N+](=O)[O-])cc2)s1 | -67
O=[N+]([O-])c1cccc(N/N=C/c2cccc(O)c2O)c1 | -110
N#C/C(=C/c1ccc(OCc2ccccc2)cc1)C(=O)NC1CCCCC1 | -121
O=C(Nc1ccncc1)c1sc2ccccc2c1Cl | -97
O=[N+]([O-])c1ccc(NCc2ccccc2)nc1 | -67
O=C(/C=C/c1ccccc1Cl)c1ccc(O)cc1 | -360
N#C/C(=C/c1ccc(N2CCCCC2)o1)C(=O)Nc1ccc2ccccc2c1 | -110
COc1ccc(CN=C2Nc3ccccc3CS2)cc1 | -85
O=C(CCCCCN1C(=O)c2cccc3cccc(c23)C1=O)NCc1cccnc1 | .
O=C(CSc1nnc2c(n1)[nH]c1ccccc12)Nc1ccc2c(c1)OCO2 | -80
COc1cccc(C(=O)Nc2ccccc2)c1 | -122.5
Cn1cc(C(=O)Nc2ccc3c(c2)CCC3)cn1 | -105
CN(C(=O)c1cc(-c2ccc3c(c2)OCO3)on1)c1ccccc1 | -166.5
Cc1ccc2c(c1)NC(=O)c1cccnc1N2 | -140.3
O=C(Nc1ccc(Br)cn1)c1ccc2ccccc2c1 | -83
Cc1ccc(OCC(=O)Nc2ccon2)c([N+](=O)[O-])c1 | -91.3
O=[N+]([O-])c1ccc(N/N=C/c2ccccc2O)cc1 | -165.1
C/C(=N\NC(=O)c1cccc(F)c1)c1cccc(NC(=O)c2ccc(F)cc2)c1 | -72
Cc1ccc(/C=N/c2sc3c(c2C(N)=O)CCCC3)o1 | -114
CSc1cccc(NC(=O)Nc2ccccc2)c1 | -111
COc1ccc(C2=NN(S(C)(=O)=O)C(c3ccc4nccnc4c3)C2)cc1 (stereo unspecified) | -150
O=C(Nc1ccc2c(c1)oc1ccccc12)c1cccnc1 | -190
C=C(C)C1CC=C(C)/C(=N/Nc2ccccc2[N+](=O)[O-])C1 (stereo unspecified) | -144
CSC1=NC(=O)/C(=C/c2ccc(SC)cc2)S1 | -81
SMILES | aSyn UTR act
CC(NS(=O)(=O)c1cccc(Cl)c1)C(=O)Nc1ccc(-c2nc3ccccc3s2)cc1 (stereo unspecified) | -139
C=CCN=C1NN=C(c2cc(C)n(CCOC)c2C)CS1 | .
CCOC(=O)N1CCN(C(=O)CSCc2ccccc2)CC1 | -82.8
Cc1cc(OCC(=O)NC(C)(C)C)ccc1Cl | -93
COc1cccc(C(=O)Nc2nc(C)cs2)c1 | -142
CC(=O)N(C1=C(N)C(=O)c2ccccc2C1=O)c1ccccc1 | .
Cc1ccc(C(=O)NCc2ccccn2)c(Cl)c1 | -92
COCC(C)NC(=O)c1cc(-c2cccc(OC)c2)on1 (stereo unspecified) | -133
CCOC(=O)c1sc(NC(=O)CCc2ccccc2)nc1C | -146
CSc1ccccc1NC(=O)c1cc(-c2ccc3c(c2)OCO3)on1 | -128.0
c1ccc(-c2noc(C34CC5CC(CC(C5)C3)C4)n2)cc1 | -69
COc1ccc(Br)c(-c2nnc(CS(=O)(=O)c3ccccc3)o2)c1 | -85
Cc1cccc(NC(=O)C2C3CCCCC32)c1 (stereo unspecified) | -116.9
CCOc1ccc(C(=O)CSc2nnc(N)s2)cc1 | -74
Cc1cc(/C=C2\SC(=S)N(Cc3ccco3)C2=O)c(C)n1-c1ccccc1 | -74
CC(=O)NC(=S)Nc1ccc(NC(=O)COc2ccc(Cl)cc2Cl)cc1 | -62
C=CCn1c(C)cc(C2=NNC(=NCc3ccccc3)SC2)c1C | -182
Cc1ccc(C(=O)NC2=NCCS2)cc1Cl | -109.8
O=C(Nc1ccccc1)c1ccc2ccccc2n1 | -178
CC(=O)c1cnc(Nc2cccc(Cl)c2Cl)s1 | -92
Cc1ccc(Cn2ccc(=O)c(OCc3ccccc3)c2C)cc1 | -110
Clc1ccc(Br)cc1-c1nc(-c2ccncc2)no1 | -188
CCOC(=O)C1(Cc2cccc(OC)c2)CCCN(C(=O)c2cc(C)oc2C)C1 (stereo unspecified) | -71
Cc1ccc(C(=O)NCCn2cc(SCC(=O)Nc3nnc(C)s3)c3ccccc32)cc1 | -109
Nc1nc(NC(=O)c2ccccc2)nn1-c1ccccc1 | -71.2
SMILES | aSyn UTR act
Nc1ccc2nc(CCc3ccccc3)[nH]c2c1 | -68
CC(=O)c1cccc(NC(=O)Nc2ccccc2)c1 | -96
CCC(C)Nc1nc(N)c([N+](=O)[O-])c(NCc2ccccc2)n1 (stereo unspecified) | .
O=C(N/N=C/c1ccc(OCC(=O)N2CCCCC2)cc1)c1ccccc1O | -74.1
C/C(=N\NC(=O)CSCc1ccc(Cl)cc1)c1ccc(NC(=O)c2ccccc2)cc1 | -137
c1cnc(SCCOc2ccc3c(c2)CCC3)nc1 | -111
CC(=O)c1cccc(NC(=O)Nc2ccc3c(c2)CCC3)c1 | -91
O=C(NC(=S)Nc1ccccc1)c1ccc(Br)o1 | -287
CN(C)CCCN(C(=O)CCc1ccccc1)c1nc2ccc(Cl)cc2s1 | .
CCc1c(C)sc(NC(=O)c2ccco2)c1C#N | -103.9
COc1cc(/C=N/NC(=O)c2ccncc2)ccc1OCC(=O)Nc1ccccc1 | -100.2
COC(=O)CSc1nc2ccc(C)cc2cc1C#N | -72
Cc1nc2ccc(S(=O)(=O)Nc3cc(-c4nc5cccnc5s4)ccc3C)cc2s1 | -84.7
O=C(NCCC1=CCCCC1)C1CCC(CNc2nc(=S)[nH]c3ccccc23)CC1 (stereo unspecified) | .
O=C(N/N=C/c1cccs1)c1cc(-c2ccncc2)nc2ccccc12 | .
O=C(Nc1cccnc1Cl)c1ccc2c(Cl)c3c(nc2c1)CCC3 | -71
CN1CCN(C(c2ccc(Cl)cc2)c2cc(Cl)c3cccnc3c2O)CC1 (stereo unspecified) | .
N#C/C(=C\c1ccc(N2CCOCC2)c([N+](=O)[O-])c1)c1nc2ccccc2[nH]1 | -163
N#Cc1ccccc1NC(=O)c1ccc2c(Cl)c3c(nc2c1)CCCC3 | -219
